These results are taken from PubChem BioAssay (EPA / NIEHS).

The structures appear in SMILES notation. Inconclusive results are not listed. Active and inactive are the calls of the source. Rule for the calls: active = hit-call score of the fitted dose curve at least 0.9, where 1 is the maximum; inconclusive = response in the unintended direction; inactive = score below 0.9.

The assay can be described thus: TOX21_p53_BLA_p2_viability: Viability Assessment in the Tox21 HCT-116 p53 Agonism Beta-lactamase Assay, Phase 2 (AID 2283591).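 Note: compound exposure lasted 16 h at 37 °C; actives lower the ATP signal meaning cytotoxicity.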 From the text:
TOX21_p53_BLA_p2 is a cell-based, single-readout assay that uses HCT116, a human intestinal cell line, […] in a 1536-well plate.TOX21_p53_BLA_p2_viability is an assay readout measuring cellular ATP content and detected with CellTiter-Glo Luciferase-coupled ATP quantitation.TOX21_p53_BLA_p2_viability used a type of viability reporter where loss-of-signal activity can be used to understand changes in the cell viability. Furthermore, this assay endpoint can be referred to as a secondary readout, because this assay has produced multiple assay endpoints where this one serves a viability function. To generalize the intended target to other relatable targets, this assay endpoint is annotated to the cell cycle intended target family, where the subfamily is cytotoxicity.
Thawing Method: Place 14 mL of pre-warmed thaw medium into a 15 mL of conical tub. Remove the vial of cells to be thawed from liquid nitrogen and thaw rapidly by placing at 37C in a water bath with gentle agitation for 1-2 minutes. Decontaminate the vial by wiping with 70% ethanol before opening in a biological safety cabinet. Transfer the vial contents drop-wise into 14 mL of thaw medium in a sterile 15-mL conical tub. Centrifuge cells at 900 rpm for 4 minutes and resuspend in thaw medium. Transfer contents to the T75 tissue culture flask containing Thaw Medium and place flask in a humidified 37C/5% CO2 incubator. Switch to growth medium at first passage.Propagation Method: Aspirate medium, rinse once in DPBS, add 0.25% Trypsin/EDTA and swirl to coat the cell evenly. Add an equal volume of Growth Medium to inactivate Trypsin after 2-3 minutes incubation at 37C. Centrifuge cells at 900 rpm for 4 minutes and resuspend in growth medium. Cell should be passage or fed at least twice a week.Assay Protocol: Harvest cells from culture in growth medium and resuspend in assay medium. 2.2 Dispense 4000 cells/5 uL/well into 1536-well black/clear bottom plates using a Multidrop dispenser. After the cells were incubated at 37C for 5 hours, 23 nL of compounds dissolved in DMSO were transferred to the assay plate by a PinTool resulting in a 217-fold dilution. Incubate the plates for 16 hours at 37C, 5% CO2. Add 1 uL of 6X LiveBLAzer FRET B/G (CCF4-AM) Substrate Mixture to each well using a BioRAPTR dispenser and incubate the plates at room temperature for 2 hours. Measure fluorescence intensity at 460 and 530 nm emission and 405 nm excitation by an Envision detector. Data is expressed as the ratio of 460nm/530nm emissions. Add 4 uL of Cell-titer Glo to each well using BioRAPTR and incubate the plates at room temperature for […]. For cell viability readout that measures cytotoxicity, 4 ul/well of CellTiter-Glo reagent was added into the assay plates using a Flying Reagent Dispenser. After 30 min incubation at room temperature, the luminescence intensity in the plates was measured using a ViewLux plate reader.
In the case of `CCCCN1C(=O)[C@@H]([C@H](O)C2CCCCC2)NC(=O)C12CCN(Cc1ccc(Oc3ccc(C(=O)O)cc3)cc1)CC2`, the call was inactive. Still for that read-out and setting: as for `OCc1c[nH]c2ccccc12`, the entry is “inactive”; as for `NNC(=O)c1ccncc1`, “inactive”. For `O=C(O)c1cccc(C[C@@H]2COc3ccc(OCc4nc5cc(F)ccc5s4)cc3[C@@H]2O)c1`, the compound was classed as inactive. Still for that read-out and setting: the entry for `S=P(N1CC1)(N1CC1)N1CC1` is “inactive”; for `CC1(C)C(=O)N(Cl)C(=O)N1Cl` it is “inactive”. Consider `CCOC(N)=O`, for which the compound was called inactive. Consider `CCCCCCCCN(C)C`, for which the compound was called inactive.

With `c1ccc2cc3ccccc3cc2c1`, the call was inactive. Same read-out and setting: as for `NC(=O)NN=Cc1ccc([N+](=O)[O-])o1`, the entry is “inactive”; as for `C[C@]12C=CC(=O)C=C1CC[C@H]1[C@@H]3C[C@@H](O)[C@](O)(C(=O)CO)[C@@]3(C)C[C@H](O)[C@@]12F`, “inactive”.

In the case of `CCCCCCCCCC`, the compound was called inactive.

On to `CC(=O)c1ccccc1`, for which the result was inactive. As to `O=S1(=O)CCCO1`, the compound was classed as inactive.

As to `CCCCCCCC/C=C\CCCCCCCC(=O)OC[C@@H](O)[C@H]1OC[C@H](O)[C@H]1O`, the outcome was inactive. A word on the AC50: it is the concentration giving half of the maximal activity seen. For the compound `CCc1ccc(O)c(C(C)(C)C)c1`, the AC50 is 69.5 µM (active). `CCCCC(CC)C(=O)OCCOCCOCCOC(=O)C(CC)CCCC` (centres undefined): the compound was classed as inactive. Still for that read-out and setting: the entry for `O=C1CN(N=Cc2ccc([N+](=O)[O-])o2)C(=O)N1` is “inactive”; for `OCCOCCOCCO` it is “inactive”. Still for that read-out and setting: as for `O=C(N[C@H](CO)[C@H](O)c1ccc([N+](=O)[O-])cc1)C(Cl)Cl`, the entry is “inactive”; as for `CCCCCCCCCCCCCCO`, “inactive”. The same measure, in the same setting: the entry for `CCCCCCCCCCCCCCCCOS(=O)(=O)O` is “inactive”; for `CCn1nc(C)c2c1C(=O)NCC(c1ccc(O)cc1)=N2` it is “inactive”.

Turning to `C=CN1CCCC1=O`, the compound was classed as inactive. The same measure, in the same setting: as for `OC(CCl)CCl`, the entry is “inactive”. Still for that read-out and setting: the entry for `c1ccc2ncccc2c1` is “inactive”.

Regarding `Cc1cccc(O)c1C`, the compound was called inactive. As to `CC(C)c1nnc2ccc(-c3ocnc3-c3cc(F)ccc3F)cn12`, the compound was classed as inactive. Same read-out and setting: as for `OC(Cn1cncn1)(Cn1cncn1)c1ccc(F)cc1F`, the entry is “inactive”.
